Measured values: PubChem BioAssay (NCI)
Several values for one entry are separate records, joined by “and”; a condition that tells them apart may be missing. Identical values can stand only once. This is part of a sample that, as a whole, favours compounds with a hit. Of some 79,000 tested, about 15% had one in any assay. Cut-off read from the data, not from the text of the source: active = growth inhibition above about 70%; inactive = the rest.

Key:
[1] = NCI Yeast Anticancer Drug Screen. Data for the rad50 strain (AID 155);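 note: 0% = growth of vehicle-only cultures of the same strain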; conditions: S. cerevisiae rad50 strain growth inhibition, stronger effect = higher value; at 50.0 µM unless noted
Summary of the method: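 Readout: growth inhibition relative to vehicle-treated cultures. Compound exposure was carried out in a genetically defined yeast strain deficient in DNA damage repair.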

[2] = NCI Yeast Anticancer Drug Screen. Data for the mec2-1 strain (AID 157); conditions: S. cerevisiae mec2-1 strain, stronger effect = higher value; at 50.0 µM unless noted
Summary of the method: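 Each compound was tested on mec2-1 yeast, a strain altered in DNA damage repair or cell cycle control. Growth inhibition is reported relative to vehicle.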

[3] = NCI Yeast Anticancer Drug Screen. Data for the sgs1 mgt1 strain (AID 161);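 note: 0% = growth of cultures given vehicle only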; conditions: S. cerevisiae sgs1 mgt1 strain, stronger effect = higher value; at 50.0 µM unless noted
Summary of the method: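 Mutant yeast exposed to compound; growth scored against vehicle-only wells.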

[4] = NCI Yeast Anticancer Drug Screen. Data for the cln2 rad14 strain (AID 165);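 note: 0% = growth equal to vehicle treated cultures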; conditions: S. cerevisiae cln2 rad14 strain, stronger effect = higher value; at 50.0 µM unless noted
Summary of the method: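 Test compounds were added to cln2 rad14 yeast cultures; inhibition of growth was then determined by comparison with vehicle treatment.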

[5] = NCI Yeast Anticancer Drug Screen. Data for the bub3 strain (AID 167); conditions: S. cerevisiae bub3 mutant strain, stronger effect = higher value; at 50.0 µM unless noted
Summary of the method: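 Readout: yeast growth inhibition, expressed relative to vehicle-only wells. The test organism is a mutant strain from a panel with lesions in DNA repair or checkpoint genes.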

[6] = NCI Yeast Anticancer Drug Screen. Data for the mlh1 rad18 strain (AID 175); conditions: S. cerevisiae mlh1 rad18 strain growth inhibition, stronger effect = higher value; at 50.0 µM unless noted
Summary of the method: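 Inhibition values reflect reduced growth of mutant yeast versus vehicle-treated controls following compound exposure; the mutations affect DNA damage repair.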

Measured: growth inhibition

O=S1(=O)C(c2ccccc2)=C1c1ccccc1
inactive: [1] -6.95% | [2] 6.55% | [3] 8.6% | [4] 24.6% | [5] -11.7% | [6] 17.6%

O=C(O)c1nc(-c2ccccc2)ncc1-c1nnnn1-c1ccccc1
inactive: [1] -37.7% | [2] 3.75% | [3] -21.9% | [4] 4.7% | [5] -18.7% | [6] -7.1%

OC(Cc1ccc2ccccc2n1)(C(F)(F)F)C(F)(F)F
inactive: [1] -53.8% | [2] -43.6% | [3] -37.4% | [4] -3.85% | [5] -29.9% | [6] -21.8%

CCC(CC)C(=O)OC1CCCCC1
inactive: [1] 9.9% | [2] 5.25% | [3] 13.8% | [4] -7.8% | [5] 4.8% | [6] 5.35%

N#CC1C(=O)C(=O)N(c2ccccc2)C1=O (stereo unspecified)
inactive: [1] -6.1% | [2] -6.85% | [3] -24.7% | [4] 3.15% | [5] -1.85% | [6] -6.25%

COc1ccc(C=Nc2ccccc2C(=O)O)cc1
inactive: [1] 0.2% | [2] 7.1% | [3] 0.65% | [4] -41.9% | [5] 24.3% | [6] 5.9%

COc1ccc(C)cc1S(=O)(=O)c1ccc(Cl)cc1[N+](=O)[O-]
inactive: [1] -2.55% | [2] -11.1% | [3] 2% | [4] -12.7% | [5] 2.25% | [6] -25.1%

Brc1ccc(SSc2ccc(Br)cc2)cc1
inactive: [1] -12.8% and 3.2% | [2] 13.1% and -10.3% | [3] 3.45% and 5.3% | [4] -18.4% and -5.5% | [5] -3.15% and 9.8% | [6] 18.8% and 2.65%

O=C(c1ccc([N+](=O)[O-])cc1)N(Cc1ccccc1)Cc1ccccc1 (tested in a mixture with another compound)
inactive: [1] -7% | [2] 15.7% | [3] -12.7% | [4] -10.9% | [5] 26.8% | [6] 9.5%

O=C(OC1C2C=COC(OC3OC(CO)C(O)C(O)C3O)C2C2(CO)OC12)c1ccc(O)cc1 (stereo unspecified)
inactive: [1] -0.15% | [2] -6.45% | [3] 17.8% | [4] 18.6% | [5] 1.8% | [6] -11.6%

O=C(Cl)C(=O)c1c[nH]c2ccccc12
inactive: [1] 6.2% | [2] -1.95% | [3] -3% | [4] 1.65% | [5] -33.6% | [6] -12.5%

COc1ccccc1C(=O)Oc1ccc(OC(=O)c2ccccc2OC)c(C(C)=O)c1
inactive: [1] 16.6% | [2] -1.85% | [3] 0% | [4] 3.25% | [5] 20.2% | [6] 35.4%

COC(=O)C1=CO[C@@H](OC2OC(CO)C(O)C(O)C2O)[C@H]2[C@@H]1C=C[C@@]21C=C([C@H](C)OC(=O)/C=C/c2ccc(OC3OC(CO)C(O)C(O)C3O)cc2)C(=O)O1 (stereo partly specified)
inactive: [1] -18.4% | [2] -18.6% | [3] -20.1% | [4] -6.15% | [5] 2.65% | [6] -20.1%

Nc1[nH]c(=O)[nH]c(=O)c1[N+](=O)[O-]
inactive: [1] 5.4% | [2] -6.8% | [3] -7.1% | [4] -8.5% | [5] -9.35% | [6] -3.15%

N.N.O=P([O-])([O-])C1(P(=O)([O-])[O-])CCCCCN1.[Pt+2]
inactive: [1] 13.6% | [2] 22.4% | [3] -5.05% | [4] 6.25% | [5] 23.7% | [6] 11.2%

COc1ccc(/C=C2\N=C(c3ccc([N+](=O)[O-])cc3)OC2=O)cc1OC
inactive: [1] -5.35% | [2] -2.75% | [3] -14.8% | [4] -15.5% | [5] 0.25% | [6] -17.1%

C=C[C@@]1(C)C=C2CC[C@@H]3[C@](C)(CCC[C@@]3(C)C(=O)O)[C@H]2CC1
inactive: [1] 67.5% | [2] 37.8% | [3] 31.3% | [4] 52.1% | [5] 35.1% | [6] 55.2%

Cc1ccc(C)n1-n1c(Cc2ccc(Cl)cc2)n[nH]c1=O
inactive: [1] 8.5% | [2] 3.05% | [3] 16% | [4] 8.05% | [5] -4.4% | [6] 13.1%

Clc1ccc(N=NNc2ccccc2)cc1
inactive: [1] 29.6% and 6.7% | [2] -0.85% and -2.8% | [3] -22.9% and -22.1% | [4] -30.1% and -10.1% | [5] -20.1% and -6.6% | [6] -16.4% and 30.2%

Clc1ccc2[nH]ncc2c1
inactive: [1] 8.9% | [2] -36.1% | [3] -5.9% | [4] -7.95% | [5] 7.55% | [6] 18.1%

O=C1/C(=C/c2ccccc2)CCC2CCCCC12 (stereo unspecified)
inactive: [1] 22.1% | [2] -0.95% | [3] -0.8% | [4] -24.9% | [5] -20.1% | [6] 14.4%

C=CCOCC(O)CNCC(O)COCC=C (stereo unspecified)
inactive: [1] -36.9% | [2] -33.7% | [3] -24.9% | [4] 14.3% | [5] -31.2% | [6] 5.2%

CCc1cccc(CC)c1NC(=S)N/C=C(\C#N)S(=O)(=O)c1ccc(C)cc1
inactive: [1] -4.8% | [2] -10.6% | [3] 17.4% | [4] -15.4% | [5] -5.5% | [6] -20.5%

CCOc1ccc(NC(=O)C(=O)CC(=O)c2c(C)n([O-])c3ccccc3[n+]2=O)cc1
inactive: [1] -5.95% | [2] 3.8% | [3] -34.5% | [4] 7.2% | [5] 0.1% | [6] -10.8%

NC(=S)N/N=C1\CCCc2ccccc21
inactive: [1] 60.8% | [2] 21.2% | [3] 42.3% | [4] 41.9% | [5] 7.15% | [6] 52.8%

CCOc1cc(OCC)c2c(c1)C(=O)OC2=O
inactive: [1] 4.15% | [2] -3.8% | [3] 10% | [4] 4.05% | [5] -34.4% | [6] -10.2%

O=C(O)C[N-]CC(=O)O.OO.[O]=[V]
inactive: [1] -16.9% | [2] 1.5% | [3] -1.7% | [4] -30.7% | [5] 3.75% | [6] 3.55%

O=C(c1cccs1)N(C(=S)N1CCN(c2ccccc2)CC1)C1CCCCC1
inactive: [1] -0.45% | [2] -5.9% | [3] -8% | [4] 13.4% | [5] -26.8% | [6] -10.4%

Cn1c(Nc2ccccc2)c(C=Nc2ccccc2)c(=O)n(C)c1=O
inactive: [1] -2.15% | [2] 3.45% | [3] -7.85% | [4] 7.55% | [5] -22.6% | [6] -0.9%

Cc1c(Cl)cc(Cl)c2c1C(=O)CC(C)O2 (stereo unspecified)
inactive: [1] 20.4% | [2] 7.4% | [3] -0.4% | [4] -17.2% | [5] -14.5% | [6] 18.8%

O=C(Nc1ccc2c(c1)Cc1ccccc1-2)c1cccc2ccccc12
inactive: [1] -4.05% | [2] -20.8% | [3] 0.4% | [4] -47% | [5] 12.2% | [6] -5.2%

COC(=O)c1ccc2c(c1)CC1(C2)Cc2cc3c(cc2C1)CCC3
inactive: [1] -19.4% | [2] -19.9% | [3] -17.5% | [4] 9.95% | [5] 12.8% | [6] -12.5%

CC(=O)NCC(=O)c1ccc([N+](=O)[O-])cc1
inactive: [1] 16.6% and -14.7% | [2] -16.3% and -24.1% | [3] 13% and -0.95% | [4] -0.2% and 6.65% | [5] -6.95% and -17.6% | [6] 29.8% and -1.7%

CC(C)(C)C(=O)Oc1ccc([N+](=O)[O-])cc1
inactive: [1] 2.15% | [2] -0.35% | [3] -7.55% | [4] -30.4% | [5] -33.1% | [6] 10.2%

Nc1ccc(OCc2ccccc2)cc1[N+](=O)[O-]
inactive: [1] 6.4% | [2] -30.8% | [3] 11.3% | [4] 14.5% | [5] -4.45% | [6] 21%

COc1cccc(-c2cc(=O)c3cc(C)cnc3[nH]2)c1
inactive: [1] -17.2% | [2] 3.85% | [3] 4.05% | [4] -2.4% | [5] 18.8% | [6] -13.2%

CCCCC(C)(C)SCCC(=O)O
inactive: [1] 11.2% | [2] -7.25% | [3] 14.9% | [4] 10.9% | [5] 5.6% | [6] -5.35%

CCOC(=O)C1=CC(C(=O)OCC)=C2C=CC=C3C=CC=C1N32
inactive: [1] 7.75% | [2] 8.7% | [3] 25.9% | [4] -1.65% | [5] -18% | [6] -2.95%

C/C(CC(C)C)=N/O
inactive: [1] 3.75% and -12.1% | [2] -3.25% and -4.35% | [3] -17.5% and -5.85% | [4] -23.2% and -20.5% | [5] -0.4% and 3% | [6] 11.8% and 9.05%

CCCC(=O)N(C(C)C)C(C)C
inactive: [1] 11.2% | [2] 22% | [3] 12.5% | [4] 6.6% | [5] 8.5% | [6] 8.8%

Cc1nc(SCC(=O)Nc2ccccc2)c2sc(=S)n(-c3ccccc3)c2n1
inactive: [1] -45.9% | [2] -10.2% | [3] -0.05% | [4] -5.35% | [5] -19.9% | [6] -18.4%
